Experimental data reported in PubChem BioAssay AID1051 (The Scripps Research Institute Molecular Screening Center, 2008).
Screen size: about 99,000 compounds; about 340 (0.34%) were called active. No stated cut-off is given here; in the data, active means TR-FRET ratio above about 2300; inactive means the rest. This excerpt belongs to a sample that is enriched for actives.

Experiment: signal artefacts in PPARgamma/SRC-1 readout – biochemical, TR-FRET emission ratio, artefact control for PPARgamma SRC-1 recruitment agonists, primary screen (AID 1051)
Settings: TR-FRET detection artefact counter-screen, at 8 µM, hits give high values

| Structure (SMILES) | TR-FRET ratio |
| --- | --- |
| CSc1ccc(CN2C(=O)NC3(CCCCCC3)C2=O)cc1 | 1630 (inactive) |
| Cc1ccccc1-c1n[nH]c(=S)n1/N=C/c1ccc(-c2ccccc2Br)o1 | 2950 (active) |
| CC1CCCN(S(=O)(=O)c2ccc(N(C(=O)c3cnccn3)C(C(=O)NC3CCCCC3)c3cccs3)cc2)C1 (centres undefined) | 1760 (inactive) |
| CNS(=O)(=O)c1ccc(N2CCCC2=O)c([N+](=O)[O-])c1 | 1690 (inactive) |
| CCN(CC)c1ccc(C(=O)c2cnc(/N=C/N(C)C)s2)cc1 | 1790 (inactive) |
| Cn1cnnc1SCc1nnc(-c2ccccc2Br)o1 | 1590 (inactive) |
| Cc1nc(N2CCOCC2)c2c(C)c(C(=O)Nc3ccc(C(F)(F)F)cc3)sc2n1 | 1820 (inactive) |
| Cc1ccc(-c2cn3cc([N+](=O)[O-])ccc3n2)cc1 | 1970 (inactive) |
| O=S(=O)(c1ccc(-c2ccccc2)cc1)N1CCCC1 | 1580 (inactive) |
| Cc1sc2nc(CC(N)=O)[nH]c(=O)c2c1-c1ccccc1 | 1690 (inactive) |
| Cc1ccc(N2C(=O)C(NC(=O)c3c(F)cccc3F)(C(F)(F)F)C3=C2CC(C)(C)CC3=O)cc1 (centres undefined) | 1770 (inactive) |
| O=C(CC1C(=O)NCCN1Cc1ccc(-c2ccccc2)cc1)NCC1CCOCC1 (centres undefined) | 1730 (inactive) |
| O=C(O)Cc1sc(-c2ccccc2)nc1-c1cccs1 | 2910 (active) |
| CCOC(=O)NC(=O)C(=CNc1cccc(OC)c1)C(=O)NC(=O)OCC | 1950 (inactive) |
| C=CCc1cccc2cc(C(=O)NC3CCCC3)c(=O)oc12 | 1900 (inactive) |
| CCCOc1ccc(N/C=C/C(=O)C(C)(C)C)cc1 | 1770 (inactive) |
| CCOc1cc(CNn2c(C)nnc2SCC(=O)NC(C)(C)C)ccc1OCC(=O)NC(C)(C)C | 1840 (inactive) |
| CC(=O)N1c2ccccc2N(Cc2ccc([N+](=O)[O-])cc2)C(=O)C1(C)C | 1840 (inactive) |
| C=CCn1c(=NC(=O)c2ccc(S(=O)(=O)N3CCCC3)cc2)sc2cc(NC(C)=O)ccc21 | 1920 (inactive) |
| COC(=O)c1ccc(NC(=S)Nc2cccc(C)n2)cc1 | 1830 (inactive) |
| CCOC(=O)Cc1csc(NC(=O)CSc2ccc(Br)cc2)n1 | 1780 (inactive) |
| Cc1ccc(C(=O)NCC(=O)O)cc1S(=O)(=O)N1CCCCC1 | 1790 (inactive) |
| CC(C)n1c(=O)[nH]c2cc(C(=O)Nc3ccccc3)ccc21 | 1850 (inactive) |
| COc1cc(NS(=O)(=O)c2ccc(NC(=O)c3ccc(S(=O)(=O)N4CCCCC4)cc3)cc2)ncn1 | 1650 (inactive) |
| CC1CCCCC1NC(=O)COC(=O)Cc1ccc(Br)cc1 (centres undefined) | 1500 (inactive) |
| CC(C)C(c1nnnn1C(C)(C)C)N1CCN(Cc2cccnc2)CC1 (centres undefined) | 1760 (inactive) |
| O=S(=O)(Nc1cc(S(=O)(=O)N2CCOCC2)ccc1N1CCCC1)c1cccs1 | 1650 (inactive) |
| CCOC(=O)C1CCCN(C(=O)c2cccc(S(=O)(=O)N3CCOCC3)c2)C1 (centres undefined) | 1820 (inactive) |
| CCN(CC)S(=O)(=O)c1ccc(Cl)c(NC(=O)c2ccncc2)c1 | 1750 (inactive) |
